This is part of a sample that, as a whole, favours compounds with a hit. Of some 79,000 tested, about 15% had one in any assay. Cut-off read from the data, not from the text of the source: active = growth inhibition above about 70%; inactive = the rest.
Tests used:
[1] = NCI Yeast Anticancer Drug Screen. Data for the rad50 strain (AID 155);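 note: 0% = growth of vehicle-only cultures of the same strain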; conditions: S. cerevisiae rad50 strain growth inhibition; at 50.0 µM; hits give high values
Procedure, shortened: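 Growth of the mutant yeast was measured after compound exposure and referenced to vehicle-treated cultures.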

[2] = NCI Yeast Anticancer Drug Screen. Data for the mec2-1 strain (AID 157); conditions: S. cerevisiae mec2-1 strain, at 50.0 µM, hits give high values
Procedure, shortened: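 Growth inhibition is read against vehicle-treated controls after compound exposure of the mec2-1 yeast strain, which is defective in DNA damage repair or cell cycle control.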

[3] = NCI Yeast Anticancer Drug Screen. Data for the sgs1 mgt1 strain (AID 161);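 note: 0% = growth of cultures given vehicle only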; conditions: S. cerevisiae sgs1 mgt1 strain, at 50.0 µM, hits give high values
Procedure, shortened: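 Compounds are added to genetically altered yeast, and growth is compared with cultures given vehicle alone to give percent inhibition.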

[4] = NCI Yeast Anticancer Drug Screen. Data for the cln2 rad14 strain (AID 165);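 note: 0% = growth equal to vehicle treated cultures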; conditions: S. cerevisiae cln2 rad14 strain, at 50.0 µM, hits give high values
Procedure, shortened: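 Growth inhibition, relative to vehicle-treated controls, is the read-out. The test organism is a yeast strain with defined genetic alterations, cln2 rad14.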

[5] = NCI Yeast Anticancer Drug Screen. Data for the bub3 strain (AID 167); conditions: S. cerevisiae bub3 mutant strain, at 50.0 µM, hits give high values
Procedure, shortened: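 Whole-cell yeast assay. The mutant strain was incubated with compounds, and growth inhibition was determined by comparison with vehicle-treated cells.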

[6] = NCI Yeast Anticancer Drug Screen. Data for the mlh1 rad18 strain (AID 175); conditions: S. cerevisiae mlh1 rad18 strain growth inhibition; at 50.0 µM; hits give high values
Procedure, shortened: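 Cells of a genetically altered yeast strain, deficient in DNA damage repair, were treated with compound. Their growth was then compared with that of vehicle-treated cultures to give inhibition.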

Measured: growth inhibition

O=C1c2ccccc2C(=O)c2c(O)cc([N+](=O)[O-])cc21
inactive: [1] 18.2% | [2] 3.05% | [3] 11.7% | [4] 6.05% | [5] 14.2% | [6] -1.5%

CC(=O)CCC(CCCC(CCC(C)=O)[N+](=O)[O-])[N+](=O)[O-] (stereo not given)
inactive: [1] -7.3% | [2] 15.3% | [3] 0.9% | [4] -9.4% | [5] 13.9% | [6] 4.15%

COC(=O)NC(Nc1ccc(C)cc1)(C(F)(F)F)C(F)(F)F
inactive: [1] 11.9% | [2] -8.9% | [3] -39.6% | [4] 5.9% | [5] -2.65% | [6] -4.7%

COc1ccc2c(c1)CCCN2S(=O)(=O)c1ccccc1[N+](=O)[O-]
inactive: [1] -25.7% | [2] -3.9% | [3] -17.9% | [4] -7.65% | [5] 39.2% | [6] 1.85%

O=C(Nc1ccccc1C(=O)O)C(=O)C(C(=O)c1ccccc1-c1ccccc1)C1OC(=O)c2ccccc21 (stereo not given)
inactive: [1] 26.1% | [2] 5.65% | [3] 4.2% | [4] -38.6% | [5] 6.25% | [6] 13.9%

N#CC1CNC(=S)N=C1c1ccccc1 (stereo not given)
inactive: [1] 11.5% | [2] 17.8% | [3] 17.9% | [4] -74.6% | [5] 0.9% | [6] 12.1%

CCCNC(=S)N/N=C/c1cccc(C)n1
inactive: [1] -23.3% | [2] -26.1% | [3] 2.15% | [4] 15.2% | [5] 24.2% | [6] -12%

Cc1cc(Cl)ccc1NC(=O)C1C(=O)N(c2ccc(Cl)cc2C)C(=O)/C1=N\NC(N)=O (stereo not given)
inactive: [1] 7.65% | [2] -24.4% | [3] 14.4% | [4] 6.1% | [5] -6.45% | [6] 5.7%

O=C(Nc1ccc(Cl)cc1)Nc1nnc2nc(CC(=O)c3ccccc3)c(=O)[nH]n12
inactive: [1] 15.7% | [2] 1.1% | [3] 11.9% | [4] -19% | [5] -21.9% | [6] 1.1%

O=C(O)Cc1cc(CC(=O)O)cc(CC(=O)O)c1
inactive: [1] -3.8% | [2] -18.8% | [3] 6.05% | [4] 5.2% | [5] 1.6% | [6] -17.9%

O=C(NC(=O)c1ccccc1F)Nc1ccc(Cl)cc1
inactive: [1] 27.1% | [2] 37.3% | [3] 24.6% | [4] 56.8% | [5] 49.8% | [6] 43.1%

CC(=O)NC1=C/C(=C/COC(C)=O)OC1=O
inactive: [1] 22.6% | [2] -9.9% | [3] 11.8% | [4] -57% | [5] 5.8% | [6] 8.75%

C=C(C#N)C1OCC2OC(C)(C)OC21 (stereo not given)
inactive: [1] 3.7% | [2] -4% | [3] -0.35% | [4] 12.3% | [5] -4.8% | [6] -25.9%

CCC(O)(CC)c1ccc2ncccc2c1
inactive: [1] 3.6% | [2] 6.05% | [3] 7.7% | [4] -19.1% | [5] -6.65% | [6] 7%

CSC(=O)Oc1ccc([N+](=O)[O-])cc1
inactive: [1] 6.25% | [2] 1.55% | [3] -6.7% | [4] -38.3% | [5] 12.5% | [6] -2.9%

Cc1cccc(C(=O)OCc2ccccc2CN2CCCC2)c1
inactive: [1] 1.5% | [2] -7.75% | [3] -10.1% | [4] 2.85% | [5] -2.05% | [6] -1.45%

COc1ccc(OC)c(N=Cc2cccs2)c1
inactive: [1] 14.6% | [2] 5.95% | [3] 20.9% | [4] 15.1% | [5] 16.2% | [6] 22.1%

O=C(OCCN=C1c2ccccc2CCc2ccccc21)c1ccccc1
inactive: [1] -12.2% | [2] -6.45% | [3] 18.9% | [4] 6.8% | [5] 37.3% | [6] 0.4%

CC(Sc1nc2ccc(Cl)cc2[nH]1)C(=O)O (stereo not given)
inactive: [1] -11.8% | [2] -4% | [3] -0.9% | [4] -16.9% | [5] 12.9% | [6] -3.85%

NCC(N)=O
inactive: [1] -1.6% | [2] -14.2% | [3] -29% | [4] -35% | [5] -36.2% | [6] 4.1%

— PubChem BioAssay (NCI)
